Results from PubChem BioAssay AID1159580 (chemical genetic matrix, 2015).
About 2,000 (36%) of roughly 5,500 compounds were called active. About 18% were inconclusive and are not listed. Rule as the data show it: active = normalized growth mostly below about 0.91 (no sharp cut-off); inconclusive = no clear call, values can overlap the other calls; inactive = mostly above about 0.92. Some of the results follow.

Experiment: chemical genetic growth profiling, strain panel (AID 1159580);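 also: tested at 20 µM; growth read once vehicle control cultures reached saturation at 30 °C; 1 = growth at the plate median or of vehicle wells; lower values mean less growth of the strain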
Details: S. cerevisiae deletion strains, growth OD

Measured: normalized growth

CCC(=O)c1ccc2c(c1)N(CCCN(C)C)c1ccccc1S2
inactive: locus YAL040C, strain CLN3, hits give low values 0.997 | locus YCL061C, strain MRC1 (second series), hits give low values 1 | locus YDR150W, strain NUM1, hits give low values 1.01 | locus YDR363W, strain ESC2, hits give low values 1.02 | locus YER002W, strain NOP16, hits give low values 1.01 | locus YGR229C, strain SMI1, hits give low values 0.986 | locus YJR075W, strain HOC1, hits give low values 0.985 | locus YNL153C, strain GIM3, hits give low values 1.16 | locus YNL175C, strain NOP13, hits give low values 1.02 | locus YNL197C, strain WHI3, hits give low values 1.05 | locus YNL224C, strain SQS1, hits give low values 1.07 | locus YNL322C, strain KRE1, hits give low values 0.971 | locus YOR083W, strain WHI5 (second series), hits give low values 1 | locus YPL055C, strain LGE1, hits give low values 0.988
